The structures appear in SMILES notation. Results filed as inconclusive are left out. The source made the active and inactive calls. The call rests on the fitted dose curve; in most records, active means well fitted cell-killing curve with a large enough effect in the repeat runs; inconclusive means weak or mixed curves, or effect the other way; inactive means flat fitted curve, though single readings scatter.
On the % scale 0 is the no-effect control and ±100 the full control effect; potency means the concentration at half of the fitted maximal effect.

This test in a line: cAMP Responsive Elements (CRE) small molecule antagonists, cell-based qHTS assay: qHTS cell viability counter screen (AID 2060913). Further: nearly all actives have a fitted effect of over 40% in size. As to conditions: CRE-bla HEK293T viability, CellTiter-Glo luminescence, 5 h; series mostly up to 92.4 µM; viability change, negative = cytotoxic: at the top concentration. The text has this: U.S. Tox21 Program National Center for Advancing Translational Sciences [NCATS] Division of Preclinical Innovation [DPI] U.S. Environmental Protection Agency [EPA] National Institutes of Environmental Health Sciences [NIEHS] National Toxicology Program [NTP] U.S. Food and Drug Administration [FDA] Tox21 Assay Overview: CREB (cyclic-AMP Responsive Element Binding Protein) is a cellular transcription factor. It binds to certain DNA sequences called cAMP Responsive Elements (CRE) and regulates the transcription of the genes. […] This cell line can be used to find agonists/antagonists of the cyclic AMP signaling pathway. The activation of the report gene under culture conditions can be detected by fluorescence intensity. This cell line has been used to screen the Tox21 10K compound library to identify agonists that induce oxidative stress. The cytotoxicity of the Tox21 compound library against the CRE-bla cell line was tested in parallel by measuring the cell viability using CellTiter-Glo assay (Promega, Madison, WI) in the same wells.
Tox21 Assay Protocol Summary: CRE-bla Hek 293T cells were suspended in assay medium (DMEM containing 10% dialyzed FBS, 0.1 mM NEAA, 1 mM sodium pyruvate and 25 mM HEPES) and dispensed at 2,000 cells/4 uL /well into 1536-well black wall/clear bottom plates using a Multidrop Combi (ThermoFisher Scientific, Waltham, MA) dispenser. After the assay plates were incubated at 37 C/5% CO2 for 18 hrs, 23 nL of compounds dissolved in DMSO, positive controls or DMSO only was transferred to the assay plate by a pintool workstation (Kalypsys, San Diego, CA), followed by addition of 1 uL of 1.25uM NKH477 (0.25 uM as final concentration) in assay medium using a Flying Reagent Dispenser (Aurora Discovery, San Diego, CA). The plates were incubated at 37 C and 5% CO2 for 3 hrs. Then 1 uL of LiveBLAzer B/G FRET substrate (Invitrogen, Carlsbad, CA) was added to each well using Bioraptr Flying Reagent Dispenser (FRD, Aurora Discovery, San Diego, CA). The plates were incubated at room temperature for 2 h, then fluorescence intensities were measured using an Envision plate reader (PerkinElmer, Shelton, CT) at Excitation 405nm, Emission 460nm and 530nm. The % activity was determined from the ratio of 460nm/530nm. For cell viability readout that measures cytotoxicity, 4 uL /well of CellTiter-Glo reagent was added into the assay plates using Bioraptr FRD. After 30 min incubation at room temperature, the luminescence intensity in the assay plates was measured using a ViewLux (PerkinElmer, Shelton, CT) plate reader.
A general note: qHTS replaces the single test concentration by a dilution series.
With `Oc1cc2c(cc1O)[C@H]1c3ccc(O)c(O)c3OC[C@@]1(O)C2`, the “viability change, negative = cytotoxic” value was 17.9% (inactive).
Still for that read-out and setting: to `O[Si](c1ccccc1)(c1ccccc1)c1ccccc1` belongs 2.3% (inactive).
Turning to `C=CC(=O)OCCC#N`, the “viability change, negative = cytotoxic” value is 0.0709% (inactive).
Consider `CCCCC(CC)COC(=O)CC#N` (stereo not given), for which the “viability change, negative = cytotoxic” value was -1.7% (inactive).
Take `CC(C)(CC(=O)O)C(=O)O`: the “viability change, negative = cytotoxic” value is 0.868% (inactive).
The same measure, in the same setting: for `OC[C@H]1O[C@@H](OCCc2ccc(O)cc2)[C@H](O)[C@@H](O)[C@@H]1O` the value was 2.26% [at 42.5 µM] (inactive).
For `C=CCCCCCCCCCCC`, the viability change, negative = cytotoxic was -1.65% [at 8.39 µM] (inactive).
For the molecule `Clc1cccc(Cl)c1NC1=NCCN1`, the Potency result is “inactive”.
For the molecule `COc1cc2c(Nc3ccc(Br)cc3F)ncnc2cc1OCC1CCN(C)CC1`, the “viability change, negative = cytotoxic” value is -0.808% [at 42.5 µM] (inactive).
For `CC(=O)OC/C=C(\C)CC/C=C(\C)CCC=C(C)C`, the Potency entry is “inactive”.
Take `O=C(OC(=O)c1ccccc1)c1ccccc1`: the “viability change, negative = cytotoxic” value was -9.24% (inactive).
Still for that read-out and setting: to `CCC1C(=O)OCC1Cc1cncn1C` (stereo not given) belongs 4.75% [at 42.5 µM] (inactive).
With `NS(=O)(=O)c1cc(C2(O)NC(=O)c3ccccc32)ccc1Cl` (stereo not given), the “viability change, negative = cytotoxic” value was 5.09% [at 42.5 µM] (inactive).
The same measure, in the same setting: for `CCn1c2ccccc2c2ccccc21` the value was -5.35% (inactive).
For the molecule `CCCC(O)C(CC)CO` (stereo not given), the Potency result was “inactive”.
Same read-out and setting: to `Cn1sccc1=O` belongs “inactive”.
`C[N+](C)(C)CCOC(N)=O`: the “viability change, negative = cytotoxic” value was -0.465% [at 42.5 µM] (inactive).
Same read-out and setting: to `O=C(O)c1c(O)c(-c2ccccc2)nc2ccccc12` belongs -6.11% [at 42.5 µM] (inactive); to `CCCCCCCCc1ccc(S(=O)(=O)O)cc1`, -6.12% (inactive).
As to `O=C1NC(=O)[C@@]2(CCOc3ccc(F)cc32)N1`, the “viability change, negative = cytotoxic” value is -4.53% [at 42.5 µM] (inactive).
For the molecule `C=Cc1ccc(C)cc1`, the Potency entry was “inactive”.
Still for that read-out and setting: to `CC(=O)C(=O)O` belongs “inactive”.
As to `NCCCOCCOCCOCCCN`, the “viability change, negative = cytotoxic” value was -6.65% (inactive).
On the same count and under the same terms, for `CC(C)NC(=O)c1ccccc1N` the value was 0.608% (inactive); for `CCCCCC(CO)CCC` (stereo not given), 6.24% (inactive); for `CO[Si](CCCNc1ccccc1)(OC)OC`, -2.83% (inactive).
For the molecule `CC(=O)[C@@]1(O)CC[C@H]2[C@@H]3CCC4=CC(=O)CC[C@]4(C)[C@H]3CC[C@@]21C`, the Potency entry is “inactive”.
Take `C[C@H](N)C(=O)N[C@@H](C)C(=O)NC1[C@H]2CN(c3nc4c(cc3F)c(=O)c(C(=O)O)cn4-c3ccc(F)cc3F)C[C@@H]12` (stereo not given in full): the “viability change, negative = cytotoxic” value was 0.295% [at 42.5 µM] (inactive).
On the same count and under the same terms, for `Cc1ccc(C(=O)C(=O)O)cc1C` the value was 0.168% [at 42.5 µM] (inactive); for `CCCOc1ccc(S(=O)(=O)N2CCN(CC)CC2)cc1-c1nc2c(CC)n(Cc3ccccn3)nc2c(=O)[nH]1`, 11.6% (inactive); for `CCc1c2c(nc3ccc(OC(=O)N4CCC(N5CCCCC5)CC4)cc13)-c1cc3c(c(=O)n1C2)COC(=O)[C@]3(O)CC`, 4.95% [at 42.5 µM] (inactive).
Take `COc1ccc(OC)c(C(O)CNC(=O)CN)c1` (stereo not given): the Potency result is “inactive”.
As for `CCCSSCCC`, the “viability change, negative = cytotoxic” value was 4.43% (inactive).
As for `CCOC(=O)c1ccccc1O`, the “viability change, negative = cytotoxic” value is -0.987% [at 42.5 µM] (inactive).
As for `CCCCCC(=O)OCCc1ccccc1`, the “viability change, negative = cytotoxic” value is 6.92% (inactive).
Same read-out and setting: for `NC(=O)C(c1ccccc1)(c1ccccc1)[C@@H]1CCN(CCc2ccc3c(c2)CCO3)C1` the value was -0.024% [at 42.5 µM] (inactive); for `Cc1ccc(N(CCO)CCO)cc1`, 2.19% (inactive).
Consider `c1ccc2c(c1)ccc1c3ccccc3ccc21`, for which the “viability change, negative = cytotoxic” value is 7.2% [at 42.5 µM] (inactive).
For `CCCCC(CC)CN=C(N)NC(N)=NCCCCCCN=C(N)NC(N)=NCC(CC)CCCC` (stereo not given), the Potency is 21.1 µM (active).
Regarding `C=CCSSCCC`, the “viability change, negative = cytotoxic” value was 5.4% (inactive).

The record behind these values is PubChem BioAssay (Tox21).
